ALOX12 inh: blocks human arachidonate 12S-lipoxygenase. P18054. purified 12hLO, xylenol orange hydroperoxide absorbance. Potency, µM (highest dose often 108 µM), inactives show at the highest dose activity change, negative = inhibition, hits mostly inhibitors. actives 1.1% (n = 580,000)
Target sequence (P18054 whole entry, looked up): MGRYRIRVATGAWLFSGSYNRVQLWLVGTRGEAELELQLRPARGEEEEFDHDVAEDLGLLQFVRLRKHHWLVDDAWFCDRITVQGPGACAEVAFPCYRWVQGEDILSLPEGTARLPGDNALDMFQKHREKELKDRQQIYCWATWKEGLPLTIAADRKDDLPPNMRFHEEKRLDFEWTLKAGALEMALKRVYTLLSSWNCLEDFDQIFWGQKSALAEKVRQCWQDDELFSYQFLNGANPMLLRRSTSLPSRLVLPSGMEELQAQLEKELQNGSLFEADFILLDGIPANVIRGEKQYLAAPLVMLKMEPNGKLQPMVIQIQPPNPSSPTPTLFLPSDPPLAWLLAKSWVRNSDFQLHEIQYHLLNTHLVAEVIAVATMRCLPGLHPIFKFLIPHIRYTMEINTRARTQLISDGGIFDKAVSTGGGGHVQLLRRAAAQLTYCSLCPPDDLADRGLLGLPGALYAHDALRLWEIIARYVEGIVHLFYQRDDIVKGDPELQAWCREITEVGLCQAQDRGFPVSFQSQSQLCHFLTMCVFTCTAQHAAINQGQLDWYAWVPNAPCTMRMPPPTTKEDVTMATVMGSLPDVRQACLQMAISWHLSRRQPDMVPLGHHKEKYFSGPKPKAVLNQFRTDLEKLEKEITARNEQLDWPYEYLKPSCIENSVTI
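Hydroperoxide product was detected by ferrous iron/xylenol orange as the 573 to 405 nm absorbance ratio. Arachidonic acid at 40 uM (final) was turned over for 30 min at room temperature by 150 nM human 12hLO, pH 7.0 Hepes buffer, after 15 min compound preincubation.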
RORg inh: ROR gamma (mouse) transcription inhibition; P51450; Drosophila S2 Gal4-RORgamma UAS-luciferase reporter, 20 h; Potency, µM (doses to about 53.6 µM), for the others: top-dose activity change, negative = inhibition, actives largely listed as inhibitors; actives 5.4% (n = 310,000); AID 2551; also: nearly all actives have a fitted effect of over 60% in size
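Schneider cells (Drosophila), stable Gal4 DBD–ROR gamma + UAS-luc; 1 hr cmpd preincubation; Cu2+ induction 700 uM final; 20 hr ambient; luminescence.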
TDP1 cell CPT: DT40-hTDP1 cell growth loss with CPT. chicken DT40 Tdp1-/-;hTDP1 cells + 20 nM CPT, ATP luminescence, 48 h. Potency, µM (top dose mostly 46.2 µM), inactives show at the top dose activity change, negative = growth inhibition, actives largely listed as inhibitors. actives 12% (n = 420,000). AID 686979; also: nearly all actives have a fitted effect of over 55% in size
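Cell growth measured by CellTiter-Glo luminescence after a minimum 48 h, 37 C compound exposure with 20 nM CPT in Tdp1-knockout DT40 cells stably expressing hTDP1, seeded 400/well; qHTS titration format.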
TDP1 cell noCPT: qHTS for Inhibitors of human tyrosyl-DNA phosphodiesterase 1 (TDP1): qHTS in cells in absence of CPT; DT40 Tdp1-/- hTDP1 cells, no CPT, ATP luminescence, 48 h; Potency, µM (doses to about 46.2 µM), inactives show at the highest dose activity change, negative = growth inhibition, actives largely listed as inhibitors; actives 15% (n = 420,000); also: nearly all actives have a fitted effect of over 55% in size
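Growth kinetics read by CellTiter-Glo luminescence after ≥48 hr at 37 °C. Cells: DT40 Tdp1-/- stably carrying human TDP1, 400 per well, compound exposure in the absence of CPT (DMSO vehicle).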
Gal4-VP16 FLuc: counter-screen for ROR gamma inhibitors: Gal4-VP16 reporter | Drosophila S2 Gal4-VP16 UAS-luciferase, luminescence, 20 h | Potency, µM (top dose mostly 53.6 µM), for the others: at the highest dose activity, negative = inhibition, usual class: inhibitors | actives 3.5% (n = 310,000);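 also: Gal4-VP16 expression switched on by copper sulfate through the metallothionein promoter; nearly all actives have a fitted effect of over 50% in size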
ELG1 DNA repair: ELG1-dependent DNA repair inhibition | HEK293T ELG1-luciferase reporter, luminescence, 16 h; DNA damage induced by 5-fluorouridine | Potency, µM (titrated, usually from 46.1 µM), without a hit: at the top dose activity change, negative = inhibition, hits mostly inhibitors | actives 2.3% (n = 330,000) | AID 504467; also: nearly all actives have a fitted effect of over 55% in size
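DMSO vehicle served as the neutral condition. Each well held 2,000 cells given 5-fluorouridine plus compound; after 16 hr at 37 °C/5% CO2, ONE-Glo was added and luciferase measured 30 min later.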
* = called active by the depositor; ? = inconclusive; nt = no result given; ! = a repeat was not active; [ ] = dose if it differs, or a comment. Only some compounds are listed: those with a hit (about 15% of all), similar ones and a draw of the others. Calls follow the shape of the dose curve; as a rule, active = well fitted curve in the direction sought with a large enough effect; inconclusive = small, poorly fitted or top-dose-only effect, or another doubt; inactive = no such curve, though single readings can be large; an effect the other way counts as inactive or inconclusive. % is scaled to controls: 0 for no effect and ±100 for the full control effect; potency is read from the fitted curve at half-maximal effect.

SMILES	ALOX12 inh	RORg inh	TDP1 cell CPT	TDP1 cell noCPT	Gal4-VP16 FLuc	ELG1 DNA repair
O=C(Cc1cccc2ccccc12)Nc1nc2ccccc2[nH]1	12%	7.9µM*	?	-25%	8.9µM*	-1%
Cc1ccc(S(=O)(=O)NC(CC(=O)O)c2ccccc2)cc1 (stereo not drawn)	?	-32%	-9%	0%	1%	-2%
CCOc1ccc(NC(=S)N(CCc2c(C)[nH]c3ccc(C)cc23)Cc2ccco2)cc1	8%	?	?	?	?	16µM*
Cc1ccccc1-c1nccc(-n2ccnc2)n1	7.9µM*	-38%	2%	1%	-1%	nt
Cc1cccc(NC(=O)C2CCC(CNS(=O)(=O)c3ccc(Br)s3)CC2)c1 (stereo not drawn)	-25%	nt	26µM*	16µM*	nt	nt
O=C(NC(c1ccccc1)c1ccsc1)C1CCN(Cc2ccc(Cl)c(Cl)c2)CC1 (stereo not drawn)	-29%	nt	?	?	nt	nt
COCCN1CC(C(=O)N(C)Cc2cnn(-c3ccccc3C)c2)CCC1=O (stereo not drawn)	7%	nt	nt	nt	nt	nt
Cc1ccccc1C(=O)N1CCN(c2ccc(NC(=O)c3ccco3)cc2)CC1	17%	?	-15%	?	14%	-9%
CC(=O)Oc1ccc(Cn2c(C)c(C(=O)NCc3ccc4c(c3)OCCO4)sc2=O)cc1	21%	nt	?	16µM*	nt	nt
COc1ccc(OC)c(NC(=O)CN2C(=O)CCc3cc(S(=O)(=O)N4CCCCC4)ccc32)c1	-3%	nt	26µM*	?	nt	nt
CCOc1ccc(C(=O)Nc2ccc3nc(SCC(=O)N(C)c4ccccc4)sc3c2)cc1	-26%	nt	2.1µM*	3.7µM*	nt	nt
Cc1ccc(C(=O)NC(=S)Nc2ccccc2N2CCCC2)cc1[N+](=O)[O-]	?	?	16µM*	18µM*	?	-13%
COc1ccc2ccccc2c1/C=N/NC(=O)c1cccc(Br)c1	0%	-35%	?	?	3%	-17%
CCc1ccc(OCC(=O)N/N=C/c2ccc(OS(=O)(=O)c3ccc(C)cc3)c(OC)c2)cc1	-7%	-14%	-1%	7%	-1%	-26%
O=C1NCCN1C1CCN(Cc2cncs2)CC1	2%[12.5 µM]	nt	nt	nt	nt	nt
COc1ccc(OCC(O)CN2CCN(c3ncccn3)CC2)cc1 (stereo not drawn)	?	15%	-5%	-9%	6%	1%
COc1cc(N2C(=O)C=CC2=O)ccc1N1C(=O)C=CC1=O	-23%	nt	0.73µM*	0.92µM*	nt	nt
CC(C)CC1C(=O)N(Cc2cn(CCC3OCCO3)nn2)CCS(=O)(=O)N1Cc1ccc(-c2ccncc2)cc1 (stereo not drawn)	-6%	nt	?	23µM*	nt	nt
COc1cccc(-c2c(-c3ccccc3OC)ncn2Cc2cccc(-c3ccccc3)c2)c1	-17%	nt	8.2µM*	12µM*	nt	nt
S=C1NCN(Cc2ccccc2)CN1	87%	2%	-1%	0%	0%	28%
CC(C)(C)c1csc(NC(=O)c2c(F)c(F)c(F)c(F)c2F)n1	-18%	nt	?	?	nt	-10%
COc1ccc(CNC(=S)NCc2ccc(Cl)cc2)cc1OC	50µM*	?	?	-13%	22µM*	-23%
COc1ccc(C2=C(C(C)=O)Sc3nnc(-c4ccccc4)n3N2C(C)=O)cc1	1%	nt	?	-5%	nt	nt
Cc1cc(=O)n(CCCO)c(O)c1C#N	?	-18%	-1%	-15%	-3%	1%
CC(=O)Nc1cccc(C(=O)NCc2nnc3ccc(-c4ccccc4)nn23)c1	13%	nt	nt	nt	nt	nt
SMILES	ALOX12 inh	RORg inh	TDP1 cell CPT	TDP1 cell noCPT	Gal4-VP16 FLuc	ELG1 DNA repair
COc1ccccc1NC(=O)Nc1nc(C(C)(C)C)cs1	0%	28%	16µM*	-23%	14%	-6%
CCN1CCN(Cc2nc3c(c(=O)[nH]c(=O)n3C)n2CCCc2ccccc2)CC1	-13%	nt	nt	nt	nt	nt
CC(=O)ON=C1C(c2c(O)[nH]c3cc(Br)ccc23)=Nc2ccccc21	-9%[57.4 µM]	nt	nt	nt	nt	nt
CCc1ccc(C(=O)CSc2nc3ccccc3c(=O)[nH]2)cc1	-9%	17%	1.5µM*	1.6µM*	?	?
Cc1cc(C)n(-c2nc(SCC(=O)O)c3c4c(sc3n2)CCCC4)n1	nt	?	nt	nt	-7%	-23%
Cc1cc2c(cc1C)CSC(c1ccccc1OC(=O)c1ccc(I)cc1)SC2	-9%	nt	nt	nt	nt	nt
NC(=S)N=Nc1c(O)[nH]c2c(Br)cc(Br)cc12	-11%	3.5µM*	?	21µM*	11µM*	-13%
CN(C)c1ccc(CC(=O)N2CCCCC2c2cc(C(=O)Nc3ccccc3Cl)no2)cc1 (stereo not drawn)	?	nt	-110%	?	nt	nt
O=C1N=C(N2CCN(c3ccccc3)CC2)S/C1=C\c1cn[nH]c1-c1ccccc1	-20%	5%	21µM*	13µM*	-29%	4.6µM*
COc1ccc(OCCCC(=O)Nc2cc(S(=O)(=O)N3CCCCC3)ccc2OC)cc1	134%	nt	-20%	-26%	nt	-25%
CC(C)C(=O)Nc1cccc(NC(=S)NC(=O)c2ccccc2Cl)c1	-1%	-19%	?	18µM*	1%	?
CCOC(=O)C(=CNc1cc(OC)ccc1-n1cccc1)C(=O)OCC	26%	7%	?	21µM*	27%	?
CN1CCN(c2oc(COc3ccc(Cl)cc3Cl)nc2C#N)CC1	-11%	nt	nt	nt	nt	nt
O=C(Cc1c(F)c(F)c(F)c(F)c1F)Nc1nc(-c2ccccc2)cs1	-23%	?	?	16µM*	-22%	20%
CC(C)N1CCOC(CC(=O)NCc2cc(N3CCOCC3)ncn2)C1 (stereo not drawn)	5%	nt	nt	nt	nt	nt
Clc1cccc(CNc2nc(-c3cccnc3)nc3ccccc23)c1	-6%	-6%	?	?	-3%	?
CCCSc1ncc(Cl)c(C(=O)Nc2ccccc2C(=O)OC)n1	2%	nt	nt	nt	nt	nt
O=c1c2ccccc2nc2n1C(CSCc1ccc(Cl)cc1)CS2 (stereo not drawn)	0%	?	10µM*	16µM*	1%[0.365 µM]	-20%
Fc1ccc(F)c(CNc2ncnc3cc(Cl)ccc23)c1	3%	?	15µM*	15µM*	?	-24%
Cc1ccc(C(=O)CC2(O)C(=O)N(CCc3ccccc3)c3ccc(Br)cc32)o1 (stereo not drawn)	?	-22%	?	16µM*	-16%	-20%
COc1ccc(OCC2c3cc(OC)c(OC)cc3CCN2C(=O)COc2ccc(Cl)cc2Cl)cc1 (stereo not drawn)	-25%	nt	?	16µM*	nt	nt
CCCCCN1C(C(=O)c2ccccc2)=C(NC(=O)c2ccc(OC)c(OC)c2)c2ccccc2S1(=O)=O	-13%	nt	21µM*	16µM*	nt	nt
COc1cc(/C=C(\C#N)c2nc3ccccc3[nH]2)ccc1OCc1cccc(C(F)(F)F)c1	?	nt	12µM*	9.2µM*	nt	nt
CN(c1cccc(F)c1)c1cc2c(c3c1ccn3C)C1CCC2C1 (stereo not drawn)	-16%	nt	-4%	-24%	nt	nt
CNC(=O)CCn1ncc2cc(OC3CCc4cccc(-c5cccnc5OC)c43)ccc21 (stereo not drawn)	8%	nt	nt	nt	nt	nt
